Data as given in PubChem BioAssay (NCI).
Compounds without any hit were thinned out: in the full panel of roughly 83,000, 20% have a hit.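 Negative percent growth values reflect cell death: -40 means 40% of the cells present at the start died, and -100 means all died.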 A number with no mark means an inactive call. Active and inactive are the calls of the source. The calls were made as follows: active = growth percent below 10; inactive = the rest.

Tests used:
Assay in all cases: NCI-60 one-dose screen, 48 h (100 = growth as untreated, 0 = no growth, -100 = all killed)
Settings in all cases: 10 µM unless noted
SK-MEL-2 melanoma = tested on: SK-MEL-2 melanoma
EKVX NSCLC = tested on: EKVX NSCLC
SN12C renal = tested on: SN12C renal
UO-31 renal = tested on: UO-31 renal
TK-10 renal = tested on: TK-10 renal
ACHN renal = tested on: ACHN renal
CAKI-1 renal = tested on: CAKI-1 renal
A498 renal = tested on: A498 renal
CCRF-CEM leukemia = tested on: CCRF-CEM leukemia
MOLT-4 leukemia = tested on: MOLT-4 leukemia

CC1=C(SCC(=O)OCCCCCC(C)C)C(=O)c2ccccc2C1=O
growth (SK-MEL-2 melanoma): 99.1% | growth (EKVX NSCLC): 82.5% | growth (SN12C renal): 83% | growth (UO-31 renal): 62.9% | growth (TK-10 renal): 133% | growth (ACHN renal): 85.7% | growth (CAKI-1 renal): 80.3% | growth (A498 renal): 107% | growth (CCRF-CEM leukemia): 91.3% | growth (MOLT-4 leukemia): 79.4%

CCCCCCN1C=C/C(=C\C(=O)n2ccc3ccccc32)c2ccccc21
growth (SK-MEL-2 melanoma): 76% | growth (EKVX NSCLC): 36.3% | growth (SN12C renal): 67.6% | growth (UO-31 renal): 52% | growth (TK-10 renal): 114% | growth (ACHN renal): 66.3% | growth (CAKI-1 renal): 61% | growth (A498 renal): 97.5% | growth (CCRF-CEM leukemia): 54.8% | growth (MOLT-4 leukemia): 62%

CN1CCN(CC#CCn2c3c(c4ccccc42)C[C@]2(C)[C@H]4CC=C5[C@@H]6CC(C)(C)CC[C@]6(C(=O)N6CCOCC6)CC[C@@]5(C)[C@]4(C)CC[C@H]2C3(C)C)CC1
growth (SK-MEL-2 melanoma): 119% | growth (EKVX NSCLC): 75.2% | growth (SN12C renal): 81.1% | growth (UO-31 renal): 56.5% | growth (TK-10 renal): 135% | growth (ACHN renal): 93% | growth (CAKI-1 renal): 64.5% | growth (A498 renal): 92.4% | growth (CCRF-CEM leukemia): 35% | growth (MOLT-4 leukemia): 33.9%

CC(Nc1c(C#N)cnc2ccc(-c3cncc(-c4n[nH]c(=O)o4)c3)cc12)c1ccccc1 (stereo not given)
growth (SK-MEL-2 melanoma): -34% (active) | growth (EKVX NSCLC): -12% (active) | growth (SN12C renal): 11% | growth (UO-31 renal): 1.27% (active) | growth (TK-10 renal): -23.8% (active) | growth (ACHN renal): 9.24% (active) | growth (CAKI-1 renal): 4.01% (active) | growth (A498 renal): -6.1% (active) | growth (CCRF-CEM leukemia): 19.6% | growth (MOLT-4 leukemia): 8.04% (active)

CSc1ccc(C(=NNS(=O)(=O)c2ccc(C)cc2)c2ccc(Cl)cc2)cc1
growth (SK-MEL-2 melanoma): 95.9% | growth (EKVX NSCLC): 98.2% | growth (SN12C renal): 92.7% | growth (UO-31 renal): 81.8% | growth (TK-10 renal): 104% | growth (ACHN renal): 105% | growth (CAKI-1 renal): 86.2% | growth (A498 renal): 96.5% | growth (CCRF-CEM leukemia): 97.7% | growth (MOLT-4 leukemia): 98.6%

CC[C@]12C=CCN3CC[C@@]4(c5ccc(OC)cc5N(C)[C@H]4[C@@](O)(C(=O)OC)[C@@H]1OC(=O)CCN1CCc4ccccc4C1)[C@@H]32
growth (SK-MEL-2 melanoma): 108% | growth (EKVX NSCLC): 88.6% | growth (SN12C renal): 99.4% | growth (UO-31 renal): 71.6% | growth (TK-10 renal): 98.8% | growth (ACHN renal): 99.3% | growth (CAKI-1 renal): 80.3% | growth (A498 renal): 94.5% | growth (CCRF-CEM leukemia): 82.6% | growth (MOLT-4 leukemia): 80.5%

COc1cc(-c2nc(-c3ccccc3)[nH]c2-c2ccnc(NCCCNS(=O)(=O)c3ccc(C)cc3)n2)ccc1F
growth (SK-MEL-2 melanoma): 104% | growth (EKVX NSCLC): 74.5% | growth (SN12C renal): 89.3% | growth (UO-31 renal): 78.6% | growth (TK-10 renal): 123% | growth (ACHN renal): 84.6% | growth (CAKI-1 renal): 105% | growth (A498 renal): 84.1% | growth (CCRF-CEM leukemia): 56.9% | growth (MOLT-4 leukemia): 45.1%

NC(=O)c1c(NC(=O)c2ccc(C(F)(F)F)cc2)sc2c1CCC(=O)C2
growth (SK-MEL-2 melanoma): 51.3% | growth (EKVX NSCLC): 24.8% | growth (SN12C renal): 12.4% | growth (UO-31 renal): -86.4% (active) | growth (TK-10 renal): 17% | growth (ACHN renal): -47.1% (active) | growth (CAKI-1 renal): -24.3% (active) | growth (A498 renal): 89.4% | growth (CCRF-CEM leukemia): -4.99% (active) | growth (MOLT-4 leukemia): 4.59% (active)

O=S(=O)(NCCCNc1nccc(-c2[nH]c(-c3ccccc3)nc2-c2ccc(F)c(O)c2)n1)c1ccc(C(F)(F)F)cc1
growth (SK-MEL-2 melanoma): 18.8% | growth (EKVX NSCLC): 69.7% | growth (SN12C renal): 67.7% | growth (UO-31 renal): 91.4% | growth (TK-10 renal): 95.7% | growth (ACHN renal): 58.7% | growth (CAKI-1 renal): 40.5% | growth (A498 renal): 28.3% | growth (CCRF-CEM leukemia): 4.62% (active) | growth (MOLT-4 leukemia): 17.2%

Clc1ccc(CSc2nnc(-c3ccc(Cl)cc3)n2-c2ccccc2)cc1
growth (SK-MEL-2 melanoma): 85.9% | growth (EKVX NSCLC): 86.6% | growth (SN12C renal): 82.9% | growth (UO-31 renal): 68.2% | growth (TK-10 renal): 93.3% | growth (ACHN renal): 55.5% | growth (CAKI-1 renal): 62.9% | growth (A498 renal): 68% | growth (CCRF-CEM leukemia): 97.4% | growth (MOLT-4 leukemia): 92%

CCNC(=O)Oc1ccc(/C(=C(/C)c2ccc(Cl)cc2)c2ccc(OCCN3CCCCCC3)cc2)cc1
growth (SK-MEL-2 melanoma): 64.2% | growth (EKVX NSCLC): 56.1% | growth (SN12C renal): 36.7% | growth (UO-31 renal): -9.5% (active) | growth (TK-10 renal): 84.5% | growth (ACHN renal): 42.1% | growth (CAKI-1 renal): 10.3% | growth (A498 renal): 64.7% | growth (CCRF-CEM leukemia): 12.7% | growth (MOLT-4 leukemia): 13%

O=C(CSc1nc2ccccc2c(=O)n1-c1ccc(S(=O)(=O)Nc2ccc(Cl)nn2)cc1)Nc1ccc(S(=O)(=O)Nc2ccc(Cl)nn2)cc1
growth (SK-MEL-2 melanoma): 120% | growth (EKVX NSCLC): 99.8% | growth (SN12C renal): 106% | growth (UO-31 renal): 87.9% | growth (TK-10 renal): 106% | growth (ACHN renal): 98.2% | growth (CAKI-1 renal): 91.9% | growth (A498 renal): 104% | growth (CCRF-CEM leukemia): 101% | growth (MOLT-4 leukemia): 97.6%

COc1ccc([C@H]2C(=O)N(c3cc(OC)c(OC)c(OC)c3)[C@@H]2c2ccc(OC)c(O)c2)cc1
growth (SK-MEL-2 melanoma): 9.11% (active) | growth (EKVX NSCLC): 46.1% | growth (SN12C renal): 30.4% | growth (UO-31 renal): 26.9% | growth (TK-10 renal): 110% | growth (ACHN renal): 28.4% | growth (CAKI-1 renal): 24.5% | growth (A498 renal): -29.9% (active) | growth (CCRF-CEM leukemia): 18.9% | growth (MOLT-4 leukemia): 13.4%

O=C(Nc1ccc(Cl)c(C(F)(F)F)c1)Nc1ccc2oc(=O)ccc2c1
growth (SK-MEL-2 melanoma): 71.2% | growth (EKVX NSCLC): 35.2% | growth (SN12C renal): 31.9% | growth (UO-31 renal): 31.3% | growth (TK-10 renal): 70.4% | growth (ACHN renal): 10.2% | growth (CAKI-1 renal): 36.1% | growth (A498 renal): 33% | growth (CCRF-CEM leukemia): 25.5% | growth (MOLT-4 leukemia): 28.2%

C[C@H]1OCC2(CCN(c3cnc(C(=O)Nc4cc(F)cc5cccnc45)cn3)CC2)[C@H]1N
growth (SK-MEL-2 melanoma): 101% | growth (EKVX NSCLC): 77.2% | growth (SN12C renal): 46.5% | growth (UO-31 renal): 38.9% | growth (TK-10 renal): 82.2% | growth (ACHN renal): 33.7% | growth (CAKI-1 renal): 40.9% | growth (A498 renal): 65.2% | growth (CCRF-CEM leukemia): 15.6% | growth (MOLT-4 leukemia): 16.8%

O=C(/C=C/c1cccc(C(F)(F)F)c1)Nc1cccc(C(F)(F)F)c1
growth (SK-MEL-2 melanoma): 76.8% | growth (EKVX NSCLC): 50.1% | growth (SN12C renal): 83.1% | growth (UO-31 renal): 47.7% | growth (TK-10 renal): 53.5% | growth (ACHN renal): 70.1% | growth (CAKI-1 renal): 34.1% | growth (A498 renal): 54.3% | growth (CCRF-CEM leukemia): 31.7% | growth (MOLT-4 leukemia): 35.8%

CCOC(=O)c1cccc(NC2=C(Cl)C(=O)C(C)=C(C)C2=O)c1
growth (SK-MEL-2 melanoma): 104% | growth (EKVX NSCLC): 74.4% | growth (SN12C renal): 94.8% | growth (UO-31 renal): 96.7% | growth (TK-10 renal): 129% | growth (ACHN renal): 106% | growth (CAKI-1 renal): 89.4% | growth (A498 renal): 89.1% | growth (CCRF-CEM leukemia): 13.9% | growth (MOLT-4 leukemia): 5.67% (active)

COc1ccc2c(c1)c(-c1nn3cc(-c4ccncc4)nc3s1)cn2C
growth (SK-MEL-2 melanoma): 104% | growth (EKVX NSCLC): 77.6% | growth (SN12C renal): 84.3% | growth (UO-31 renal): 53.3% | growth (TK-10 renal): 130% | growth (ACHN renal): 71.4% | growth (CAKI-1 renal): 50.6% | growth (A498 renal): 83.7% | growth (CCRF-CEM leukemia): 43.9% | growth (MOLT-4 leukemia): 47.2%

CCOC(=O)c1c(NC(=O)c2cccc(C(F)(F)F)c2)sc2c3c(ccc12)OCN(C)C3
growth (SK-MEL-2 melanoma): 98.8% | growth (EKVX NSCLC): 36.9% | growth (SN12C renal): -66.2% (active) | growth (UO-31 renal): 31.8% | growth (TK-10 renal): 126% | growth (ACHN renal): -91.9% (active) | growth (CAKI-1 renal): 44.8% | growth (A498 renal): 84.3% | growth (CCRF-CEM leukemia): -39.5% (active) | growth (MOLT-4 leukemia): -48.5% (active)

COC(=O)N1CCN(CCNCc2ccc(NC(=O)c3ccc(C)c(C#Cc4cnc5cccnn45)c3)cc2C(F)(F)F)CC1
growth (SK-MEL-2 melanoma): 4.46% (active) | growth (EKVX NSCLC): 48.9% | growth (SN12C renal): 39.8% | growth (UO-31 renal): 26.8% | growth (TK-10 renal): 68.9% | growth (ACHN renal): 29.6% | growth (CAKI-1 renal): 20.2% | growth (A498 renal): 47.8% | growth (CCRF-CEM leukemia): 10.8% | growth (MOLT-4 leukemia): 8.21% (active)

Cc1ccc2c(n1)C(=O)C(Cl)=C(Nc1cccc(C(F)(F)F)c1)C2=O
growth (SK-MEL-2 melanoma): 99.7% | growth (EKVX NSCLC): 58.1% | growth (SN12C renal): 85.8% | growth (UO-31 renal): -67.7% (active) | growth (TK-10 renal): 127% | growth (ACHN renal): -96.2% (active) | growth (CAKI-1 renal): 81.8% | growth (A498 renal): 86% | growth (CCRF-CEM leukemia): 4.32% (active) | growth (MOLT-4 leukemia): 6.52% (active)

N#C/C(=C\c1ccc(-c2ccc(Cl)c(Cl)c2)o1)C(=O)Nc1ncc(Cc2ccc(Cl)cc2)s1
growth (SK-MEL-2 melanoma): 87.9% | growth (EKVX NSCLC): 32.2% | growth (SN12C renal): 12% | growth (UO-31 renal): 24.9% | growth (TK-10 renal): 68.5% | growth (ACHN renal): 59.1% | growth (CAKI-1 renal): 57.4% | growth (A498 renal): 40.9% | growth (CCRF-CEM leukemia): 31.9% | growth (MOLT-4 leukemia): 58.6%

Cc1ccc(C(=O)Nc2ccc(CNCCN3CCNCC3)c(C(F)(F)F)c2)cc1C#Cc1cnc2cccnn12
growth (SK-MEL-2 melanoma): 64% | growth (EKVX NSCLC): 29.6% | growth (SN12C renal): 76.2% | growth (UO-31 renal): 76.7% | growth (TK-10 renal): 129% | growth (ACHN renal): 57% | growth (CAKI-1 renal): 75.9% | growth (A498 renal): -33.4% (active) | growth (CCRF-CEM leukemia): -39.7% (active) | growth (MOLT-4 leukemia): -49.5% (active)
